Source: PubChem
AMPAR-TARP mod – modulators of AMPA receptor GluA2-stargazin complexes; 40,000 tested, 3.5% active; O88602+P19491; HEK293 GluA2+stargazin, membrane potential dye (FDSS), glutamate EC50; hits were called plate by plate, in both directions; AID 1259245; calls only at 30 µM;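 active = any of four per-well response measures lying three or more SD from its plate-wide compound average, in either direction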
GIRK2 activator – Activators of human GIRK2-containing channels | HEK293 GIRK2/NPY4 cells, thallium flux fluorescence | activation (% efficacy), % for hits at 37.5 µM | 34,000 tested, under 10 active | AID 1259324;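 active = primary screen hit, no activity in plain HEK293 cells, and in GIRK2-only cells above 5% efficacy rising with concentration; inactive = the rest, including fluorescent compounds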;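 also: efficacy is normalized control-subtracted fluorescence 15 s after thallium addition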
Target sequence (P48051 whole entry, looked up): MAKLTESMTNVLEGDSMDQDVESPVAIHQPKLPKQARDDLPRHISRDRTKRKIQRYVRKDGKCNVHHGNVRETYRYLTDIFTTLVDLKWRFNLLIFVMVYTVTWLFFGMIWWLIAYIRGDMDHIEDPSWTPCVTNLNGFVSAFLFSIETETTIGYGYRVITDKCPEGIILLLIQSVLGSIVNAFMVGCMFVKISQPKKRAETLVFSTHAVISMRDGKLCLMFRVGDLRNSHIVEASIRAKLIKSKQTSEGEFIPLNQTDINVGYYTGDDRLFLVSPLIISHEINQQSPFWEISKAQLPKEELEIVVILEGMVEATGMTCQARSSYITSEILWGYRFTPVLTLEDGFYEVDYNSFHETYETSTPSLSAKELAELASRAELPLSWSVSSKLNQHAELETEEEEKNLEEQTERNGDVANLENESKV
Numbers without * were called inactive. Shown is part of a subset that was picked to be rich in hits.

What do the screens show for `O=C(NC1CCCCCC1)C1c2ccccc2C(=O)N1CCC1=CCCCC1` (stereo not given)?
AMPAR-TARP mod: active; GIRK2 activator: inactive

What do the screens show for `COc1ccc2sc(=NC(=O)c3ccno3)n(CCSC)c2c1`?
AMPAR-TARP mod: active; GIRK2 activator: inactive

How did CCNc1cc(NCCNC(=O)Nc2cccc(C)c2C)nc(C)n1 do in these assays?
GIRK2 activator: inactive

How did COc1cccc(CNC(=O)C(=O)Nc2ccc3c(c2)N(C(=O)C(C)C)CCC3)c1 do in these assays?
AMPAR-TARP mod: active; GIRK2 activator: inactive

What do the screens show for `O=C(NCC(c1cccc2ccccc12)N1CCOCC1)c1cccc(Br)c1` (stereo not given)?
AMPAR-TARP mod: inactive; GIRK2 activator: inactive

What do the screens show for `COC(=O)c1ccc2[nH]c(C)cc(=O)c2c1`?
AMPAR-TARP mod: inactive; GIRK2 activator: inactive

What do the screens show for `O=C(CN1C(=O)c2ccccc2S1(=O)=O)Nc1nc2ccc([N+](=O)[O-])cc2s1`?
AMPAR-TARP mod: inactive; GIRK2 activator: inactive

How did C=CCN1CC(c2nc3ccccc3n2Cc2c(Cl)cccc2Cl)CC1=O (stereo not given) do in these assays?
AMPAR-TARP mod: active

Results for C#CCn1c(C2CC(=O)N(C(C)(C)C)C2)nc2ccccc21 (stereo not given) ?
AMPAR-TARP mod: inactive

What do the screens show for `COc1ccc(S(=O)(=O)NCc2nnnn2-c2ccc(F)c(F)c2)cc1`?
AMPAR-TARP mod: inactive

Results for O=C(Nc1ccc2cn[nH]c2c1)c1ccc2nc[nH]c2c1 ?
AMPAR-TARP mod: inactive; GIRK2 activator: inactive

How did O=[N+]([O-])c1cccc(NS(=O)(=O)c2ccc3ccccc3c2)c1 do in these assays?
AMPAR-TARP mod: active

Results for O=C(CSc1cc(=O)n(-c2ccccc2)nc1C(=O)O)Nc1ccc(C(F)(F)F)cc1 ?
AMPAR-TARP mod: inactive; GIRK2 activator: inactive

What do the screens show for `COc1ccc(S(=O)(=O)NCC(O)c2ccc(C(F)(F)F)cc2)cc1Cl` (stereo not given)?
AMPAR-TARP mod: active

Results for COc1ccc(OCCCC(=O)Nc2cccc(Br)c2)cc1 ?
AMPAR-TARP mod: inactive; GIRK2 activator: inactive

Results for COc1ccc(-c2ccc(C)c(NS(=O)(=O)c3ccc(NC(=O)C(C)C)cc3)c2)nn1 ?
AMPAR-TARP mod: active; GIRK2 activator: inactive

How did CCSc1nc(NC(C)C)c2cnn(CCNC(=O)c3ccco3)c2n1 do in these assays?
AMPAR-TARP mod: inactive; GIRK2 activator: inactive

How did O=C(Nc1cc(-c2ccccc2)nn1CCO)c1ccc(Cl)s1 do in these assays?
AMPAR-TARP mod: active; GIRK2 activator: inactive

How did COc1ccc(C)cc1NC(=O)C(=O)NCC(c1cccc2ccccc12)N(C)C (stereo not given) do in these assays?
GIRK2 activator: inactive

What do the screens show for `COc1ccc(C(=O)NCCNC(=O)c2ccc(NC(C)=O)cc2)c(OC)c1`?
AMPAR-TARP mod: inactive; GIRK2 activator: inactive

How did Cc1cc(-c2nnc(NC(=O)c3ccc(Oc4ccccc4)cc3)o2)n(C)n1 do in these assays?
GIRK2 activator: inactive

What do the screens show for `Cn1cc(C(=O)N2CCCCCC2)cc(NC(=O)c2cc(Cl)ccc2Cl)c1=O`?
AMPAR-TARP mod: inactive

What do the screens show for `O=C(NCCOc1ccc(F)cc1)C(=O)Nc1cc(F)ccc1F`?
AMPAR-TARP mod: inactive; GIRK2 activator: inactive

Results for Cn1cc(/C=C2\SC(=O)N(CCC(=O)O)C2=O)c2ccccc21 ?
AMPAR-TARP mod: inactive

What do the screens show for `O=S(=O)(NCC#CCN1CCc2ccccc2C1)c1cccc(Cl)c1`?
AMPAR-TARP mod: inactive; GIRK2 activator: inactive

Results for COC(=O)Nc1ccc(CC(=O)NC2CC2)cc1 ?
AMPAR-TARP mod: inactive; GIRK2 activator: inactive

How did Cc1ccccc1-c1ccc(N2CCC(C(=O)NCc3cccnc3)CC2)nn1 do in these assays?
AMPAR-TARP mod: inactive; GIRK2 activator: inactive

Results for CC(O)CNC(=O)c1cc2c(=O)n(C)c(=O)n(C)c2s1 (stereo not given) ?
AMPAR-TARP mod: inactive; GIRK2 activator: inactive

What do the screens show for `O=C(c1ccccc1)c1ccc(OCC(O)CN2CCN(c3ccccc3F)CC2)cc1` (stereo not given)?
AMPAR-TARP mod: inactive; GIRK2 activator: inactive

How did O=C(CC(c1ccccc1)c1ccccc1)N1CCN(c2ncnc3c2nnn3-c2ccccc2)CC1 do in these assays?
AMPAR-TARP mod: active

What do the screens show for `COc1ccc(Nc2cc(C)nc(-n3cc([N+](=O)[O-])cn3)n2)cc1`?
AMPAR-TARP mod: inactive; GIRK2 activator: inactive

What do the screens show for `Cc1cc(C)c2c(n1)nn1c(N3CCN(CCOc4ccc(Cl)cc4)CC3)cc(C)nc21`?
AMPAR-TARP mod: inactive

What do the screens show for `Cc1cccc(NC(=O)Cn2nc3ccc(SC(C)C)nn3c2=O)c1`?
AMPAR-TARP mod: inactive; GIRK2 activator: inactive

What do the screens show for `COc1ccc(CNC(=O)C(=O)NCC(c2ccc(C)cc2)N2CCOCC2)cc1` (stereo not given)?
AMPAR-TARP mod: inactive; GIRK2 activator: inactive

What do the screens show for `CCc1nnc(NS(=O)(=O)c2ccc(NC(=O)c3cc4cc([N+](=O)[O-])ccc4s3)cc2)s1`?
AMPAR-TARP mod: active

Results for CCOC(=O)C(=O)Nn1cnc2c(cnn2-c2ccccc2)c1=O ?
AMPAR-TARP mod: inactive; GIRK2 activator: inactive

What do the screens show for `O=C(Nc1ccc(Cl)c(Cl)c1)Nc1ccc2cn[nH]c2c1`?
AMPAR-TARP mod: inactive; GIRK2 activator: inactive

How did Cc1ccc([N+](=O)[O-])cc1NC(=O)c1ccc(C(C)(C)C)cc1 do in these assays?
AMPAR-TARP mod: active; GIRK2 activator: inactive

Results for COC(=O)NCC1(c2ccc(OC)cc2)CCCC1 ?
AMPAR-TARP mod: inactive; GIRK2 activator: inactive

How did COc1ccccc1C1(C(=O)N2CCC(c3ccsc3)CC2)CCOCC1 do in these assays?
AMPAR-TARP mod: active; GIRK2 activator: inactive

Results for O=C(Nc1ccc(OC(F)(F)F)cc1)C1CCCN(c2cc(-n3cccn3)ncn2)C1 (stereo not given) ?
AMPAR-TARP mod: inactive; GIRK2 activator: inactive

What do the screens show for `O=C(CC1CCCCN1S(=O)(=O)c1ccccc1)NCc1cccs1` (stereo not given)?
AMPAR-TARP mod: inactive

Results for Cn1c(=O)c2cc(C(=O)N3CCCC3)sc2n(C)c1=O ?
AMPAR-TARP mod: active; GIRK2 activator: inactive

What do the screens show for `COc1ccccc1CCNC(=O)C1CCCN(c2cc(-n3nc(C)cc3C)ncn2)C1` (stereo not given)?
AMPAR-TARP mod: inactive; GIRK2 activator: inactive

Results for COc1ccc(C(=O)Nc2nnc(-c3cc4cccc(OC)c4o3)o2)cc1OC ?
AMPAR-TARP mod: active

How did CN(C)C(CNC(=O)Cc1cccc2ccccc12)c1ccc(F)cc1 (stereo not given) do in these assays?
AMPAR-TARP mod: inactive

What do the screens show for `COc1cc(-c2nnc(NC(=O)c3ccc(C(C)=O)cc3)o2)cc(OC)c1OC`?
AMPAR-TARP mod: active

What do the screens show for `COc1ccc(S(=O)(=O)Nc2cccc(Oc3ccc(C)nn3)c2)c(OC)c1OC`?
AMPAR-TARP mod: inactive; GIRK2 activator: inactive

What do the screens show for `Cc1ccc2nc(N(CCN3CCOCC3)C(=O)c3ccc([N+](=O)[O-])o3)sc2c1`?
AMPAR-TARP mod: active
